# Assay results as given in PubChem BioAssay.
# The source made the active and inactive calls. Cut-off read from the data, not from the text of the source, unless noted: active = inhibition above about 80%; inactive = the rest.
# Columns and labels:
# [1] = LFS_MB_P medulloblastoma growth inhibition, cell-based, chromothripsis tumors, cisplatin or BGB combos (AID 1671449); conditions: LFS_MB_P medulloblastoma cells;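 note: cells exposed for 96 hours; 0% = vehicle DMSO and 100% = killing by high DMSO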
# [2] = HDN33 neuroblastoma growth inhibition, cell-based, chromothripsis tumors, cisplatin or BGB combos (AID 1671450); conditions: HDN33 neuroblastoma cells, stronger effect = higher value;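 note: cells exposed to compound for four days; 0% = vehicle DMSO and 100% = cell killing by high DMSO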
# [3] = ICB984 medulloblastoma cell growth inhibition, synergistic combos for chromothripsis tumors, cisplatin or BGB combos (AID 1671451; call rule not given here;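 note: cells exposed for 96 hours before readout; 0% = vehicle DMSO and 100% = killing by high DMSO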); conditions: ICB984 medulloblastoma cells, drug combinations, stronger effect = higher value
# [4] = LFS_MB_1R medulloblastoma cell growth inhibition, synergistic combos for chromothripsis tumors, cisplatin or BGB combos (AID 1671452); conditions: LFS_MB_1R medulloblastoma cells, stronger effect = higher value;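 note: cells exposed for 96 hours before readout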
# [5] = HTB85 osteosarcoma cell growth inhibition, synergistic combos for chromothripsis tumors, BGB or cisplatin IC20 combos (AID 1671453); conditions: HTB85 osteosarcoma cells, drug combinations, stronger effect = higher value;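 note: cells exposed for 96 hours before readout; 0% = vehicle DMSO and 100% = high DMSO killing control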
# [6] = CRL2098 osteosarcoma cell growth inhibition, synergistic combos for chromothripsis tumors, BGB or cisplatin IC20 combos (AID 1671454); conditions: CRL2098 osteosarcoma cells, drug combinations, stronger effect = higher value;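 note: cells exposed for 96 h before readout; 0% = vehicle DMSO and 100% = killing by high DMSO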
# [7] = HD-MB03 medulloblastoma cell growth inhibition, synergistic combos for chromothripsis tumors, BGB or cisplatin IC20 combos (AID 1671455; in the data active = inhibition above about 83%;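 note: 0% = vehicle DMSO and 100% = high DMSO as cytotoxic control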); conditions: HD-MB03 medulloblastoma cells, stronger effect = higher value
# [8] = UWB1.289 ovarian carcinoma cell growth inhibition, synergistic combos for chromothripsis tumors, BGB or cisplatin combos (AID 1671456); conditions: UWB1.289 ovarian carcinoma cells, stronger effect = higher value;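 note: cells exposed to compound for four days; 0% = vehicle DMSO and 100% = killing by high DMSO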
# [9] = LFS_MB_2R medulloblastoma cell growth inhibition, synergistic combos for chromothripsis tumors, cisplatin combos (AID 1671457); conditions: LFS_MB_2R medulloblastoma cells, stronger effect = higher value;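 note: cells exposed to compound for four days before readout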
# [10] = MDA-MB-436 breast carcinoma cell growth inhibition, synergistic combos for chromothripsis tumors, BGB or cisplatin combos (AID 1671458; call rule not given here;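 note: cells exposed for 96 hours; 0% = vehicle DMSO and 100% = killing by high DMSO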); conditions: MDA-MB-436 breast carcinoma growth inhibition, drug combinations, stronger effect = higher value
# [11] = UWB1.289_BRCA1 ovarian cancer growth, cell-based, BGB or cisplatin combinations (AID 1671459); conditions: UWB1.289 BRCA1 ovarian carcinoma, drug combinations, stronger effect = higher value
# [12] = human astrocyte viability loss, single and combined drugs, cytotoxicity control for chromothriptic childhood tumor combination screen, cell-based, BGB or cisplatin IC20 combos (AID 1671460); conditions: Human astrocytes, drug combinations, stronger effect = higher value;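 note: cells exposed to compounds for 96 hours before viability readout; 0% = vehicle and 100% = killing control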
# [13] = growth inhibition of BT084 medulloblastoma cells, cell-based, ICGC_MB145, cisplatin and BGB IC40 combos (AID 1671461); conditions: drug combinations, stronger effect = higher value;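 note: cells exposed to drugs for 96 hours; 0% = vehicle DMSO and 100% = high DMSO full killing control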
# [14] = growth inhibition of RCMB18 medulloblastoma cells, cell-based, cisplatin and BGB IC40 combos (AID 1671462); conditions: stronger effect = higher value;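 note: cells exposed to compound for four days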
# [15] = growth inhibition of CRL1545 osteosarcoma cells, cell-based, cisplatin and BGB IC20 combos (AID 1671464); conditions: stronger effect = higher value;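 note: cells exposed to compound for 96 hours before readout; 0% = vehicle DMSO and 100% = high DMSO killing control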
# [16] = measured here: combination with BGB IC40, at 0.05 µM
# [17] = measured here: with BGB IC20 combination, at 0.5 µM
# [18] = measured here: with cisplatin IC20 combination, at 0.5 µM
# [19] = measured here: combination with cisplatin, at 0.5 µM
# [20] = measured here: combination with cisplatin, at 5 µM
smiles,measurement,setting,value
Cn1cnc2[nH]c(=O)[nH]c(=O)c21,inhibition,"[1]; at 0.5 µM, stronger effect = higher value",-31.2% (inactive)
same,inhibition,"[1]; measured here: combination with BGB IC20, at 0.005 µM",-23.8%
same,inhibition,"[1]; measured here: combination with BGB IC40, at 0.005 µM",-24.9%
same,inhibition,[1]; [16],-15.5%
same,inhibition,"[1]; measured here: combination with cisplatin, at 0.5 µM, stronger effect = higher value",-52.2%
same,inhibition,"[1]; measured here: combination with cisplatin, at 5 µM, stronger effect = higher value",-16.9%
same,inhibition,"[2]; BGB combo, at 5 µM",-14.9%
same,inhibition,[2]; at 0.5 µM,-29.3% (inactive)
same,inhibition,"[2]; cisplatin combo, at 5 µM",-9.77%
same,inhibition,[2]; [17],-37.1%
same,inhibition,[2]; [18],-7.77%
same,inhibition,"[2]; single agent, at 5 µM",-7.59%
same,inhibition,"[3]; BGB IC20 combo, at 0.005 µM",-15.3%
same,inhibition,"[3]; BGB IC40 combo, at 0.005 µM",-28.7%
same,inhibition,"[3]; BGB IC40 combo, at 0.05 µM",-16.7%
same,inhibition,[3]; at 0.5 µM,-24.9% (inactive)
same,inhibition,"[3]; cisplatin combo, at 0.05 µM",-16.7%
same,inhibition,"[3]; cisplatin combo, at 0.5 µM",-33.2%
same,inhibition,"[3]; cisplatin combo, at 5 µM",-13.6%
same,inhibition,"[3]; measured here: 5 uM single agent, at 5 µM",2.87%
same,inhibition,[4]; at 0.5 µM,-24.6% (inactive)
same,inhibition,[4]; [16],-0.159%
same,inhibition,[4]; [19],11.9%
same,inhibition,[4]; [20],-7.74%
same,inhibition,[5]; at 0.5 µM,-29.8% (inactive)
same,inhibition,"[5]; measured here: with BGB IC20, at 0.5 µM",-76.7%
same,inhibition,"[5]; measured here: with BGB IC20, at 5 µM",-27.8%
same,inhibition,"[5]; measured here: with cisplatin IC20, at 0.5 µM",0.051%
same,inhibition,"[5]; measured here: with cisplatin IC20, at 5 µM",18.6%
same,inhibition,"[5]; single agent, at 5 µM",-24.4%
same,inhibition,[6]; at 0.5 µM,-69.2% (inactive)
same,inhibition,"[6]; measured here: combination with BGB at IC20, at 0.5 µM",-77.5%
same,inhibition,"[6]; measured here: combination with cisplatin at IC20, at 0.5 µM",-102%
same,inhibition,[7]; at 0.5 µM,-10.2% (inactive)
same,inhibition,"[7]; measured here: combo with BGB at IC20, at 0.5 µM",-8.65%
same,inhibition,"[7]; measured here: combo with cisplatin at IC20, at 0.5 µM",-11.2%
same,inhibition,[8]; at 0.5 µM,-8.42% (inactive)
same,inhibition,"[8]; measured here: inhibition with BGB combination, at 0.05 µM",-20.6%
same,inhibition,"[8]; measured here: inhibition with cisplatin combination, at 0.05 µM",-21.4%
same,inhibition,[9]; at 0.5 µM,-6.27% (inactive)
same,inhibition,[9]; [19],-10.9%
same,inhibition,[9]; [20],-15.8%
same,inhibition,[10]; at 0.5 µM,-15.1% (inactive)
same,inhibition,"[10]; measured here: BGB combination, at 0.5 µM",-7.33%
same,inhibition,"[10]; measured here: BGB combination, at 5 µM",-1.97%
same,inhibition,"[10]; measured here: cisplatin combination, at 0.5 µM",-35.1%
same,inhibition,"[10]; measured here: cisplatin combination, at 5 µM",-7.26%
same,inhibition,"[11]; BGB combination, concentration series, at 5 µM",-2.15%
same,inhibition,[11]; at 0.5 µM,-8.08% (inactive)
same,inhibition,"[11]; cisplatin combination, concentration series, at 5 µM",4.95%
same,inhibition,[12]; at 0.5 µM,14% (inactive)
same,inhibition,"[12]; measured here: combo with BGB IC20, at 0.5 µM",17.9%
same,inhibition,"[12]; measured here: combo with cisplatin IC20, at 0.5 µM",4.38%
same,inhibition,[13]; at 0.5 µM,-17.3% (inactive)
same,inhibition,"[13]; cisplatin combination, at 0.5 µM",-7.22%
same,inhibition,"[13]; cisplatin combination, at 5 µM",-68.1%
same,inhibition,"[13]; measured here: BGB IC40 combination 0.05 uM, at 0.05 µM",-20.6%
same,inhibition,"[13]; single agent, at 5 µM",-30.4%
same,inhibition,[14]; at 0.5 µM,-15.8% (inactive)
same,inhibition,"[14]; cisplatin combo, at 5 µM",-20.1%
same,inhibition,"[14]; measured here: BGB IC40 combination, at 0.05 µM",-17.4%
same,inhibition,[14]; [19],-33.2%
same,inhibition,"[14]; single agent, at 5 µM",-24.4%
same,inhibition,[15]; at 0.5 µM,-15.4% (inactive)
same,inhibition,[15]; [17],4.76%
same,inhibition,[15]; [18],-25.6%
same,inhibition,"[15]; single agent, at 0.05 µM",-33.9%
same,inhibition,"[15]; single agent, at 5 µM",-5.96%
